From PubChem BioAssay
This is a sample that favours compounds with a hit; in the whole collection about 5.2% have one here.
TrxR1 substrate: substrates of rat thioredoxin reductase 1. purified TrxR1 substrate turnover, NADPH consumption readout. hit rate 0.01% among 390,000. O89049. AID 588456. Potency, µM (top dose mostly 114 µM), for inactives: top-dose activity change, negative = substrate turnover; further: nearly all actives have a fitted effect of over 50% in size
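Rat TrxR1, dispensed at 90 nM, was prereduced with 400 uM NADPH (final) for 5 min at ~22 deg C, then incubated with compound 15 min before 400 uM selenite. A first-read NADPH fluorescence drop versus no-compound background flagged substrates.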
PLK1 PBD block: blocks phosphopeptide binding to human PLK1 polo-box domain. P53350. Potency, µM, inactives show max response, negative = inhibition, hits mostly inhibitors. Plk1 PBD binding of FITC phosphopeptide, fluorescence polarization. AID 720504. hit rate 2.8% among 360,000; further: series mostly up to about 57 µM; nearly all actives have a fitted effect of over 65% in size
Target sequence (P53350 whole entry, looked up, the tested form may be a part): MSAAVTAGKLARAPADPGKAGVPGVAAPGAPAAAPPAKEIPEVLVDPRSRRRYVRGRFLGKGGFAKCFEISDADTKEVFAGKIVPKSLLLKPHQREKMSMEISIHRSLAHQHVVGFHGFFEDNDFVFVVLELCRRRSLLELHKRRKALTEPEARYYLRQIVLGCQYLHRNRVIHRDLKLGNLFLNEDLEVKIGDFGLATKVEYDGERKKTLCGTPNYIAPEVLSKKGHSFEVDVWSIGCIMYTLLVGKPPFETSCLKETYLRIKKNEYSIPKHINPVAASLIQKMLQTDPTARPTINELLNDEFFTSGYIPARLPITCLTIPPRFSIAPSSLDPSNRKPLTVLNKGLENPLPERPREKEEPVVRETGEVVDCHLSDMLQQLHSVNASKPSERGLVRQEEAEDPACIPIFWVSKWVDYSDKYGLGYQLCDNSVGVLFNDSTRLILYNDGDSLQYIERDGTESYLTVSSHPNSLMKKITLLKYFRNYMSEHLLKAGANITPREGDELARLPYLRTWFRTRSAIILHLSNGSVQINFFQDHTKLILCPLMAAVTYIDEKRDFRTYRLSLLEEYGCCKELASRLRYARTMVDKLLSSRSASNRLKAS
TrxR1 inh: blocks rat thioredoxin reductase 1. O89049. recombinant rTrxR1, NADPH fluorescence consumption, selenite substrate. Potency, µM (top dose mostly 114 µM), for inactives: top-dose activity change, negative = inhibition, usual class: inhibitors. hit rate 1% among 390,000; further: nearly all actives have a fitted effect of over 65% in size
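Rat TrxR1 (90 nM in the dispensed reagent) was pre-reduced with 400 uM NADPH for 5 min at room temperature, then incubated with compound for 15 min. After 400 uM selenite was added, NADPH fluorescence (Ex 340/Em 450 nm) was followed for 8 min.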
VDR inhibitor: vitamin D3 receptor (human) inhibition. P11473. AID 504847. Potency, µM, without a hit: max response, negative = inhibition, hits mostly inhibitors. hit rate 0.93% among 400,000. VDR-SRC2-3 peptide fluorescence polarization, 2 h
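Compounds are added to VDR with labelled SRC2-3 coactivator peptide and held 2 h at room temperature. Inhibition of the VDR–peptide interaction is then read as a change in fluorescence polarization.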
mIDH1 inhibitor: inhibitors of human mutant IDH1 R132H | O75874 | IDH1-R132H enzyme, NADPH consumption, diaphorase/resazurin fluorescence | Potency, µM (series often up to 76.6 µM), inactives show top-dose activity change, negative = inhibition, most hits filed as inhibitors | hit rate 0.093% among 390,000; further: nearly all actives have a fitted effect of over 65% in size
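IDH1-R132H (0.5 ug/mL) preincubated 30 min with compound, then NADPH (0.016 mM) and alpha-KG (2 mM) added; 80 min at RT, pH 7.5. Remaining NADPH coupled via diaphorase/resazurin to fluorescence (540/590 nm); concentration-response curves normalized to no-enzyme control.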
Sfp PPTase inh: inhibitors of Bacillus subtilis Sfp phosphopantetheinyl transferase | Biochemical Sfp PPTase activity, qHTS | Q9F4F7 | Potency, µM, inactives show largest response in the series, negative = inhibition, usual class: inhibitors | hit rate 3.5% among 310,000;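 further: the enzyme is Sfp with the accession as filed and its product quenches rhodamine fluorescence; 0% = enzyme reaction without inhibitor and -100% = no enzyme wells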
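Sfp 15 nM + cpd, 15 min RT; start w/ rhodamine-CoA 5 uM, BHQ-2-YbbR 12.5 uM (final); 50 mM Hepes pH 7.6, 10 mM MgCl2, 0.01% NP-40, 0.01% BSA; read 525/598 nm at 0 and 30 min.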
Starred values were filed as active, the others as inactive; ? = inconclusive; · = no result given; ! = not active in a repeat; [ ] = another dose, or the depositor's remark. The call rests on the fitted dose curve; in most records, active means well fitted curve in the direction sought with a large enough effect; inconclusive means small, poorly fitted or top-dose-only effect, or another doubt; inactive means no such curve, though single readings can be large; an effect the other way counts as inactive or inconclusive. Unless noted, on the % scale 0 is the no-effect control and ±100 the full control effect; potency means the concentration at half of the fitted maximal effect.

SMILES | TrxR1 substrate | PLK1 PBD block | TrxR1 inh | VDR inhibitor | mIDH1 inhibitor | Sfp PPTase inh
O=C1N=c2ccccc2=C1c1c(O)[nH]c2c(C(F)(F)F)cccc12 | 7%[57.1 µM] | 27µM* | 22%[57.1 µM] | 35µM* | 4% | 4%
O=c1c2c3c(sc2n2cnnc2n1-c1ccccc1)N(Cc1ccccc1)CCC3 | 3% | 30µM* | ? | ? | -4% | ?
CCOc1ccc2nc(NC(=S)N(C)C)sc2c1 | 4%[0.457 µM] | 19µM* | -7% | -23% | 0% | 40µM*
CCCC[C@@H]1CCCO[C@@](C(=O)NCc2ccc(S(C)(=O)=O)cc2)(C(F)(F)F)C1 | -14% | · | 0% | -17% | · | 13%
O=S(=O)(c1ccc2c(c1)OCCO2)N1CCN(CCc2ccccc2)CC1 | 1% | · | 16% | -14% | · | ·
CCCCCCNC(=O)O[C@H]1C[C@H](C(=O)OC)[C@H](C(=O)OC)C2CN(S(=O)(=O)c3ccc(C)cc3)C[C@@]21O (stereo partly drawn) | · | 1% | · | · | 2% | ·
COC(=O)c1cc(C)nc2c1C(=O)C(=O)C=C2N1CCOCC1 | 35µM* | -21% | -13% | ? | 26% | -11%
COc1ccc(Nc2cc(C)nc(NCc3ccccc3)n2)cc1 | 8%[57.1 µM] | 4% | 20%[57.1 µM] | 15% | -3% | 32µM*
COc1ccc(CNC(=O)C2CCN(S(=O)(=O)c3c(C)noc3/C=C/c3cccs3)CC2)cc1 | -2% | · | 9% | 4% | -25% | ·
COc1ccc(CNC(=O)C2CCN(S(=O)(=O)c3cn(C)cn3)CC2)cc1 | 1%[57.1 µM] | · | 12%[57.1 µM] | 0% | -10% | ·
CCOC(=O)C1=C(CSc2nc3c(cc2C#N)CN(C)CC3)OC(N)=C(C#N)C1c1ccccc1 (stereo not drawn) | 8%[57.1 µM] | -23% | -37% | -14% | 0% | ?
Cc1ccccc1NC(=O)c1cccc(NC(=O)c2ccco2)c1 | 8%[57.1 µM] | -2% | 8%[57.1 µM] | 4% | 8% | 20%
O=C(CN1CCN(c2ccc(F)cc2)CC1)c1ccc2c(c1)OCO2 | 4% | -8% | 25µM* | -8% | 3% | -21%
Cc1ccc(N/N=C/c2c(C)c(C#N)c(=O)n(C)c2O)cc1C | -9%[57.1 µM] | 24µM* | -58% | ? | 12% | 13µM*
CCN(CC)C(=O)Cn1cc(SCC(=O)Nc2cccc(F)c2)c2ccccc21 | -5% | · | -3% | -12% | -15% | ·
O=c1c2ccccc2nnn1CSc1nnnn1-c1ccc(O)cc1 | -1% | -5% | -1% | -8% | -7% | ?
Cc1oc(-c2ccc(F)cc2)cc1-c1nn2c(-c3ccoc3C)nnc2s1 | 7%[57.1 µM] | ? | -33%[57.1 µM] | ? | 1% | 40µM*
O=c1c2ccccc2sn1-c1ccc(Cl)cc1Cl | · | 2.7µM* | · | · | -14% | ·
O=C(CCl)Nc1ccc(N=Nc2ccccc2)cc1 | -2% | -5% | -20% | -17% | -14% | ?
CCC(NC(C)C)C(O)c1ccc(O)c(O)c1 (stereo not drawn) | 5%[57.1 µM] | -12% | ? | 50µM*! | 14% | ?
Cc1cccc(N=C2NC(=O)/C(=C/C=C/c3ccco3)S2)c1 | -18% | ? | ? | ? | 2% | 50µM*
Cc1ccc(C)c(Cn2c(=O)c3c(nc4n3CCN4c3ccccc3)n(C)c2=O)c1 | 11%[11.4 µM] | · | 18% | 2% | -6% | ·
CC(=O)C(C)Oc1ccc2c3c(c(=O)oc2c1)CCCCC3 (stereo not drawn) | 351% | -7% | 32% | 15% | 7% | 71µM*
CCOC(=O)C1Nc2ccc(C)cc2C2C=CCC12 (stereo not drawn) | 9%[57.1 µM] | -29% | 5.6µM* | -25% | -14% | ·
CCC(c1nnnn1Cc1ccco1)N(Cc1cc2cc(C)cc(C)c2[nH]c1=O)CC1CCCO1 (stereo not drawn) | 8% | 3.4µM* | ? | -13% | -2% | 22µM*
SMILES | TrxR1 substrate | PLK1 PBD block | TrxR1 inh | VDR inhibitor | mIDH1 inhibitor | Sfp PPTase inh
O=C1C(=O)N(CCCn2ccnc2)C(c2cccc(Br)c2)/C1=C(\O)c1ccc2c(c1)OCCO2 (stereo not drawn) | -2%[57.1 µM] | 30µM* | 6%[57.1 µM] | -23% | 0% | 5%
CC(=O)NCCNc1ncnc2ccc(-c3ccccc3C)cc12 | · | · | · | 45µM* | · | 12%
Cc1ccc(Cc2c(-c3ccccc3)nc3c(Cl)cc(C(F)(F)F)cn23)cc1 | · | -8% | · | · | · | ·
CCOC(=O)C1(C)CCN1C(=O)c1cccc(Cl)c1 (stereo not drawn) | · | -6% | · | · | · | ·
C/C(CC(=O)NC12CC3CC(CC(C3)C1)C2)=N\NC(=O)c1cnccn1 | 8%[57.1 µM] | ? | ? | -27% | -1% | 50µM*
CCOc1ccc(CCNS(=O)(=O)c2cnc[nH]2)cc1OCC | 4%[57.1 µM] | 27µM* | 8% | 10% | 8% | 4%
O=c1oc2c(-c3ccc([N+](=O)[O-])cc3)cc(O)cc2s1 | -1% | -16% | 9% | 3% | -17% | 40µM*
Nc1ncnc2c1ncn2[C@@H]1O[C@H](COP(=O)(O)OP(=O)(O)OP(=O)(O)O)[C@@H](O)[C@H]1O | -3% | -3% | 5% | -6% | -6% | 5%
CN(C)c1ccc(N/C=C/C(=O)c2ccco2)cc1 | 5%[57.1 µM] | 1% | -1%[57.1 µM] | 89µM* | 8% | 56µM*
CC(C)(C)n1ncc2c(=O)n(Cc3ccc(F)cc3)cnc21 | 1% | · | 28%[57.1 µM] | · | · | ·
COc1ccc(C(=O)Oc2ccc(C(c3c(C)[nH][nH]c3=O)c3c(C)[nH][nH]c3=O)cc2OC)cc1 | 2%[0.457 µM] | · | -4% | ? | -9% | ·
Cc1ccc(S(=O)(=O)Nc2cccnc2)cc1 | -6% | 21µM* | -9% | ? | 6% | 3%
Cc1csc2nc(CSc3ccc(Cl)cc3)cn12 | -3% | 6.7µM* | -19% | ? | 7% | -6%
COc1ccccc1NC(=O)Nc1nnc([C@H]2C[C@H](O)[C@@H](CO)O2)s1 | · | -4% | · | · | · | ·
COc1cc(CNc2ccc(O)cc2)cc(Br)c1OCc1ccccc1 | -4% | -3% | 10% | -15% | 9% | 22µM*
CC1(C)CC(N2CCN(CCO)CC2)=CC(=S)N1 | 6%[57.1 µM] | 2% | ? | -22% | -5% | 50µM*
COc1ccc(C2Nc3ccccc3C(=O)N2NS(C)(=O)=O)c(OC)c1 (stereo not drawn) | 103% | 21µM* | 14% | ? | 6% | 3%
O=C(O)c1ccc2c(c1)-c1cc(C(=O)O)ccc1S2(=O)=O | -2% | -8% | 12% | -25% | -6% | 24%
COc1cccc(C2CC(=O)N3CN(c4ccccc4F)CSC3=C2C#N)c1 (stereo not drawn) | 2%[57.1 µM] | -12% | -49% | 45µM* | 6% | 7.9µM*
COc1ccc(C(C)=O)cc1CSc1nc(Nc2ccc(F)c(F)c2)c2ccccc2n1 | 1%[57.1 µM] | · | 9%[57.1 µM] | -4% | -27% | ·
